# “And” between values parts separate entries of the source, which are not always exact repeats. Equal values may be shown once. Out of some 410,000 compounds screened, about 18,000 (4.4%) were called active. Roughly 7% stayed inconclusive and do not appear here. Cut-off read from the data, not from the text of the source: active = activity change below about -60%; inconclusive = no clear call, values can overlap the other calls; inactive = above about -39%. The list comes from a sample in which actives are over-represented; it also holds similar structures and randomly drawn compounds. Some structures have more than one record in an assay (separate samples or runs), and their calls can disagree.
# Assay: qHTS Assay for inhibitors of the human cytomegalovirus (HCMV)
# Settings: HFF cells, HCMV-luciferase reporter, 72 h; at 57.5 µM; stronger effect = lower value
# Description: NCGC Assay Overview: Infection with human cytomegalovirus (HCMV) continues to pose significant threats for pregnant women and immunocompromised hosts. HCMV causes serious morbidity and mortality in transplant recipients, and congenital HCMV is the leading infectious cause of mental retardation and deafness in children. In the 1990s, the annual costs associated with the disease burden of congenital CMV were estimated at around $2 billion. A HCMV vaccine is not available yet and HCMV therapies result in intolerable side effects and emergence of drug resistant viruses. […] Towards this goal we have developed and characterized a luciferase HCMV reporter that was initially used in 96 well plates and then optimized to 1536-well plates for utilization in screening of the MLSMR collection, the NGCG diversity collection and the NCGC Pharmaceutical Collection of approved and investigational drugs.
# NCGC Assay Protocol Summary:
# This is a cell-based assay for HCMV inhibition in HFFs cells. The screening used 2 compound doses and the HCMV-luciferase at MOI of 1 PFU/cell. Cells were treated and infected with HCMV. At 72 h post infection cell lysates were collected and luciferase activity was determined using the Glomax-Multi + Detection System (Promega, Madison, WI). Data were normalized to the controls for basal activity (buffer only) and known HCMV inhibitors Salinmoycin.
# 1536-well assay protocol for the assay:
# (1) Add 3 ul CMV/HFF cell culture. 1000 cells/well in DMEM nirmal media.
# (2) Incubate 16 hr at 37C.
# (3) Add 23 nl control compound, 10uM of Salinomycin.
# (4) Add 23 nl compounds in DMSO solution.
# (5) Add 3 ul CMV suspension. Final 1 puf/ul, Virus stock 2000pfu/ul
# (6) Incubate 72 hrs at 37C.
# (7) Add 4 ul OneGlo Luc Reagent.
# (8) Incubate 5 min at room temperature.
# % is set by controls: 0 for no effect and ±100 for the full control effect.
row,SMILES,"activity change, negative = inhibition"
1,O=C1NC(Cc2ccccc2)c2nc3ccc(Br)cc3c(=O)n2-c2cc3ccccc3cc21 (centres undefined),17% (inactive)
2,CCc1ccc(C2CC(=O)c3c([nH]c(C(=O)OCc4ccc(C)cc4)c3C)C2)cc1 (centres undefined),-27.1% (inactive)
3,Cc1ccccc1-c1n[nH]c(=S)n1/N=C/c1ccc(-c2ccccc2Br)o1,-88.9% (active)
4,Cc1ccc2nc3c(cc(C(=O)NC4CCCCC4)c(=N)n3C(C)C)c(=O)n2c1,-12.2% (inactive)
5,CCN(C(=O)COC(=O)c1cc(NS(=O)(=O)c2ccc(Cl)c([N+](=O)[O-])c2)ccc1O)C1CCCCC1,-23% (inactive)
6,COc1cccc(CNC(=O)C(=O)NCC(c2cccs2)S(=O)(=O)c2ccccc2)c1 (centres undefined),-19.1% (inactive)
7,Cc1ccc(C)c(CN2C(=O)c3ccccc3S(=O)c3ccc(C(=O)N4CCOCC4)cc32)c1 (centres undefined),9.82% (inactive)
8,N#Cc1cccc(NC(=O)N[C@H]2CC[C@@]34CCCN3C(=O)CCC[C@H]4C2Cc2ccccc2)c1 (some centres undefined),0.85% (inactive)
9,Cn1nccc1/C=N\NC(=O)c1ccc(Cl)cc1,45.6% (inactive)
10,CCOC(=O)c1c(NC(=O)c2cc(-c3ccc(Cl)cc3)on2)sc2c1CCCC2,3.67% (inactive)
11,Cn1c(=O)oc2cc(S(=O)(=O)CCC(=O)NCCc3ccc(Cl)cc3)ccc21,11.3% (inactive)
12,Cc1cc(C)n(CC(C)NCc2c(C(=O)N3CCOCC3)nc3c(C)cccn23)n1 (centres undefined),16% (inactive)
13,CCOC(=O)C1CCN(C(=O)COc2cccc3ccccc23)CC1,-33.6% (inactive)
14,CCOC(=O)c1c(NC(=O)C2(C)Cc3ccccc3C(=O)O2)sc2c1CCCC2 (centres undefined),-77.4% (active)
15,COc1ccc(Cn2c(C(=O)O)c(CNCCc3cccs3)c3ccc(OC)cc32)cc1,-4.9% (inactive)
16,COc1ccc(-n2nc(C(=O)NCCc3ccc(Cl)cc3)c3c4ccccc4n(C)c3c2=O)cc1Cl,1.81% (inactive)
17,CCOC(=O)C1=C(C)NC(C)=C(C(=O)OCC)C1c1ccccn1,1.28% (inactive) and -98.9% (active)
18,Cc1cc(C)c2cc(C#N)c(N3CCNCC3)nc2c1,-15.9% (inactive)
19,COc1ccc(CNC(=O)c2ccc3c(c2)nc2n3CCOC2)c(OC)c1,2.67% (inactive)
20,COc1ccc2c(Cl)c(-c3nnco3)sc2c1,-7.84% (inactive)

row,SMILES,"activity change, negative = inhibition"
1,CC(=NNC(=S)N1CCCCCC1)c1ccccn1,-98.7% (active)
2,COc1ccccc1/C=C/c1nc(C#N)c(NC(C)c2ccccc2)o1 (centres undefined),81.4% (inactive)
3,Cc1cccc(Cn2c(SCc3ccc(C(=O)N4CCC(C)CC4)cc3)nc3ccncc32)c1,-62.6% (active)
4,COc1ccc(S(=O)(=O)N(C)CC(=O)Nc2ccc3c(c2)OCCO3)cc1OC,51.4% (inactive)
5,COc1ccccc1CNS(=O)(=O)c1ccc2c(c1)NC(=O)CS2,-16.2% (inactive)
6,Cn1c(CNC(=O)c2ccco2)nnc1SCC(=O)N1CCN(c2ccccc2)CC1,9.34% (inactive)
7,COc1ccc(CCNC(=O)NS(=O)(=O)c2ccc(C)cc2)cc1OC,12.4% (inactive)
8,CCC(=O)Nc1cccc(-c2nc3cc(C)ccc3o2)c1,103% (inactive)
9,COC(=O)[C@@H]1[C@@H](CO)[C@@H]2Cn3c(ccc(Br)c3=O)[C@H]1N2C(=O)c1cnccn1,13.3% (inactive)
10,Cc1ccc(NC2=C(c3ccc(C(F)(F)F)cc3)C(=O)c3ccccc32)cc1F,-26.8% (inactive)
11,Cc1oc2c(F)c(F)c(F)c(F)c2c1S(=O)(=O)Nc1cccc(C(F)(F)F)c1,-97.8% (active)
12,COc1cc(OC)cc(C(=O)Nc2nnc(SCC(=O)NCC3CCCO3)s2)c1 (centres undefined),-2.96% (inactive)
13,CCCOc1ccc(C(=O)C(CCC(CNCC)C(=O)c2ccc(OCCC)cc2)CNCC)cc1 (centres undefined),-96.5% (active)
14,CCCC(=O)Nc1nnc(CC(=O)OCC)s1,69.6% (inactive)
15,CCOc1ccc(CCNC(=O)c2c(C)oc3ncn(C)c(=O)c23)cc1,-13.7% (inactive)
16,CCC(=O)N1CCc2cc(S(=O)(=O)NC(C(=O)Nc3ccc(C(C)=O)cc3)C(C)C)ccc21 (centres undefined),7.35% (inactive)
17,CS(=O)(=O)N1CCc2nc(-c3ccccc3)sc2C1,154% (inactive)
18,COc1ccc(C2CC(=O)Nc3c2c(=O)nc2c(C)cccn32)cc1OC (centres undefined),3.37% (inactive)
19,O=C(Cn1cnc2ccccc2c1=O)Nc1cccc(S(=O)(=O)N2CCCCC2)c1,0% (inactive)
20,COc1cc(C2C(C(=O)OCCC#N)=C(C)NC3=C2S(=O)(=O)c2ccccc23)cc(OC)c1OC (centres undefined),2.51% (inactive)

row,SMILES,"activity change, negative = inhibition"
1,Cc1cc(C)nc(NC(=O)Nc2ccccc2C(F)(F)F)n1,-62.1% (active)
2,C[C@H]1CN([C@@H](C)CO)C(=O)Cc2cc(NS(C)(=O)=O)ccc2O[C@@H]1CN(C)CC1CC1,-70.1% (active)
3,Cc1ccc(C(=O)COC(=O)C(Cc2c[nH]c3ccccc23)NC(=O)c2ccc(Br)cc2)cc1 (centres undefined),0% (inactive)
4,CCOc1ccccc1NC(=O)C1CCCN(C(=O)Nc2ccccc2)C1 (centres undefined),-21.6% (inactive)
5,Cc1ccc(Cl)cc1NC(=O)NC1COc2ccccc2C1 (centres undefined),-3.29% (inactive)
6,CCOc1ccccc1CNC(=O)c1ccc2c(c1)nc1n2CCC(C)C1 (centres undefined),33.3% (inactive)
7,COc1ccccc1-c1noc(CSc2nnc(-c3ccccc3)n2-c2ccc(C)c(C)c2)n1,4.88% (inactive)
8,CCOC(=O)C1(Cc2cccc(OC)c2)CCN(C(C)COC)CC1 (centres undefined),-7.28% (inactive)
9,Clc1ccccc1CSc1nncn2c1cc1occc12,-18.9% (inactive)
10,Cc1ccc(NC(=O)c2ccc3[nH]c(C)cc(=O)c3c2)c(C)c1,-8.34% (inactive)
11,CCCNC(=O)C1(C)CCCN(Cc2c(C)nn(-c3ccccc3)c2C)C1 (centres undefined),-77% (active)
12,O=C(Nc1nnc(C2CC(=O)N(c3ccc(Cl)cc3)C2)s1)c1ccco1 (centres undefined),5.75% (inactive)
13,COCCN(CCOC)c1nc(N)c2c(N)nc3c(c2c1C#N)CC(=O)N3Cc1ccc(Cl)cc1,30.8% (inactive)
14,O=C(Nc1cccc([N+](=O)[O-])c1)N1CCc2ccccc2C1,-65.7% (active)
15,Cc1nn2c(=O)cc(COC(=O)CNC(=O)c3ccc(F)cc3)nc2s1,-0.933% (inactive)
16,COc1ccc(Cc2nc3ccc(C(=O)NCc4ccc(OC)cc4OC)cc3o2)cc1,-12.1% (inactive)
17,O=C(CSc1ncnc2scc(-c3ccccc3)c12)NCc1ccc2c(c1)OCO2,-73.8% (active)
18,C=CCn1cc(-c2cccc(C(F)(F)F)c2)cc(C#N)c1=O,-25.4% (inactive)
19,O=C(NCc1ccc(Cl)cc1)C1CCN(S(=O)(=O)c2cccs2)CC1,-33.3% (inactive)
